Laboratory results from PubChem BioAssay (NCI).
About 79,000 compounds went through this panel and 15% of them were active in at least one assay; those are over-represented in the sample as a whole. The source made the active and inactive calls. Rule as the data show it: active = growth inhibition above about 70%; inactive = the rest.

How the values were obtained:
[1] = NCI Yeast Anticancer Drug Screen. Data for the rad52 strain (AID 147);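 also: 0% = growth of vehicle-treated control cultures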; details: S. cerevisiae rad52 mutant growth inhibition, stronger effect = higher value
Outline: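 Yeast strain carrying a DNA damage repair alteration was exposed to test compounds. Growth inhibition was measured relative to vehicle-treated controls.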

[2] = NCI Yeast Anticancer Drug Screen. Data for the wt1 strain (AID 149);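 also: 0% = growth of vehicle-treated wt1 cultures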; details: S. cerevisiae wt1 strain (SPY 50644) growth inhibition, stronger effect = higher value
Outline: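 Each compound is tested on wt1 yeast and the loss of growth versus vehicle gives the inhibition value.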

[3] = NCI Yeast Anticancer Drug Screen. Data for the rad50EPP+ strain (AID 151);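 also: 0% = growth of vehicle-treated control cultures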; details: S. cerevisiae rad50 mutant strain, stronger effect = higher value
Outline: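 Yeast strain carrying rad50 alteration (rad50EPP+) exposed to compounds; growth inhibition measured relative to vehicle-treated controls.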

[4] = NCI Yeast Anticancer Drug Screen. Data for the mgt1 strain (AID 153); details: S. cerevisiae mgt1 mutant growth inhibition, stronger effect = higher value
Outline: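 Yeast mgt1 strain (DNA repair/cell-cycle alteration panel) exposed to compounds; growth inhibition measured relative to vehicle-treated controls.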

[5] = NCI Yeast Anticancer Drug Screen. Data for the rad50 strain (AID 155);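 also: 0% = growth of vehicle-only cultures of the same strain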; details: S. cerevisiae rad50 strain growth inhibition, stronger effect = higher value
Outline: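 Vehicle-treated cultures provide the reference for the growth inhibition reported for compound-exposed, repair-deficient yeast.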

[6] = NCI Yeast Anticancer Drug Screen. Data for the mec2-1 strain (AID 157); details: S. cerevisiae mec2-1 strain, stronger effect = higher value
Outline: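 mec2-1 yeast strain, carrying an alteration in DNA damage repair or cell cycle control, was exposed to compounds; growth inhibition was measured relative to vehicle-treated controls.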

[7] = NCI Yeast Anticancer Drug Screen. Data for the sgs1 mgt1 strain (AID 161);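 also: 0% = growth of cultures given vehicle only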; details: S. cerevisiae sgs1 mgt1 strain, stronger effect = higher value
Outline: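 Growth of a repair-deficient yeast mutant was monitored after compound treatment and expressed as inhibition relative to vehicle-treated cultures.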

[8] = NCI Yeast Anticancer Drug Screen. Data for the CLN2oe strain (AID 163);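 also: 0% = growth of vehicle-only control cultures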; details: S. cerevisiae CLN2oe strain, stronger effect = higher value
Outline: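 Yeast cells carrying a defined cell-cycle control alteration were exposed to test compounds. Growth inhibition was scored against vehicle-treated control cultures.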

[9] = NCI Yeast Anticancer Drug Screen. Data for the cln2 rad14 strain (AID 165);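 also: 0% = growth equal to vehicle treated cultures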; details: S. cerevisiae cln2 rad14 strain, stronger effect = higher value
Outline: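 Yeast carrying cln2 and rad14 alterations (cell cycle control and DNA damage repair) were exposed to compounds. Growth inhibition was measured against vehicle-treated controls.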

[10] = NCI Yeast Anticancer Drug Screen. Data for the bub3 strain (AID 167); details: S. cerevisiae bub3 mutant strain, stronger effect = higher value
Outline: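 Mutant yeast screening strain plus compound; vehicle-treated cultures serve as the 0% inhibition reference.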

[11] = NCI Yeast Anticancer Drug Screen. Data for the wt2 strain (AID 169); details: S. cerevisiae wt2 strain growth inhibition, stronger effect = higher value
Outline: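 Yeast cells were exposed to test compounds, and growth inhibition was measured relative to vehicle-treated controls.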

[12] = NCI Yeast Anticancer Drug Screen. Data for the mlh1 strain (AID 171);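 also: 0% = growth of vehicle-treated control cultures of the same strain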; details: S. cerevisiae mlh1 strain growth inhibition, stronger effect = higher value
Outline: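 Yeast carrying a defined genetic alteration in DNA damage repair or cell cycle control were exposed to test compounds. Growth inhibition was measured relative to vehicle-treated controls.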

[13] = NCI Yeast Anticancer Drug Screen. Data for the sgs1 strain (AID 173);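 also: 0% = growth of vehicle-only control cultures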; details: S. cerevisiae sgs1 mutant, stronger effect = higher value
Outline: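 Yeast mutant strains carrying defined defects in DNA damage repair or cell cycle control were exposed to test compounds. Growth inhibition was scored against vehicle-treated controls.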

[14] = NCI Yeast Anticancer Drug Screen. Data for the mlh1 rad18 strain (AID 175); details: S. cerevisiae mlh1 rad18 strain growth inhibition, stronger effect = higher value
Outline: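 Growth inhibition of the yeast strain was measured after compound exposure and expressed relative to vehicle-treated controls. The strain carries defined defects in DNA damage repair.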

[15] = NCI Yeast Anticancer Drug Screen. Data for the rad14 strain (AID 159);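 also: 0% = growth of vehicle-treated control cultures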; details: S. cerevisiae rad14 strain growth inhibition, stronger effect = higher value
Outline: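 Inhibition of growth is reported for a repair-deficient yeast mutant following compound treatment, calculated relative to cultures that received vehicle.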

[16] = NCI Yeast Anticancer Drug Screen. Data for the rad18 strain (AID 177); details: S. cerevisiae rad18 mutant growth inhibition, stronger effect = higher value
Outline: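 Yeast carrying a defined DNA damage repair alteration were exposed to compounds. Growth inhibition was expressed relative to vehicle-treated controls.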

[17] = at 5.0 µM (retest, dose inferred, filed as 0.5)
[18] = at 50.0 µM (retest, dose inferred, filed as 5.0)

Measured: growth inhibition

O=C(/C=C/c1cccc2ccccc12)c1ccc(Cl)cc1
inactive: [1]; at 1.2 µM 7% | [1]; at 3.7 µM 7% | [1]; at 11.0 µM 7% | [1]; at 33.0 µM -4% | [1]; at 100.0 µM -13% | [2]; at 1.2 µM -30% | [2]; at 3.7 µM -19% | [2]; at 11.0 µM -28% | [2]; at 33.0 µM -34% | [2]; at 100.0 µM -45% | [3]; at 1.2 µM -3% | [3]; at 3.7 µM 4% | [3]; at 11.0 µM 9% | [3]; at 33.0 µM 0% | [3]; at 100.0 µM -12% | [4]; at 1.2 µM 13% | [4]; at 3.7 µM 11% | [4]; at 11.0 µM 7% | [4]; at 33.0 µM 8% | [4]; at 100.0 µM -5% | [5]; at 1.2 µM 24% | [5]; at 3.7 µM 27% | [5]; [17] 37% | [5]; at 11.0 µM 24% | [5]; at 33.0 µM 13% | [5]; at 100.0 µM 13% | [6]; at 1.2 µM 11% | [6]; at 3.7 µM 14% | [6]; [17] 67% | [6]; at 11.0 µM -2% | [6]; at 33.0 µM -6% | [6]; at 100.0 µM -12% | [7]; [17] -3% | [7]; [18] 42% | [8]; at 1.2 µM 5% | [8]; at 3.7 µM 4% | [8]; at 11.0 µM -27% | [8]; at 33.0 µM -35% | [8]; at 100.0 µM -43% | [9]; [17] 28% | [9]; [18] -7% | [10]; at 1.2 µM 6% | [10]; at 3.7 µM 11% | [10]; [17] 2% | [10]; at 11.0 µM 9% | [10]; at 33.0 µM 7% | [10]; [18] 17% | [10]; at 100.0 µM -6% | [11]; at 1.2 µM -25% | [11]; at 3.7 µM -19% | [11]; at 11.0 µM -28% | [11]; at 33.0 µM -33% | [11]; at 100.0 µM -33% | [12]; at 1.2 µM -33% | [12]; at 3.7 µM -24% | [12]; at 11.0 µM -34% | [12]; at 33.0 µM -46% | [12]; at 100.0 µM -49% | [13]; at 1.2 µM -21% | [13]; at 3.7 µM -22% | [13]; at 11.0 µM -27% | [13]; at 33.0 µM -34% | [13]; at 100.0 µM -48% | [14]; [17] 35%
active: [5]; [18] 98% | [5]; at 50.0 µM 83.5% | [6]; [18] 99% | [6]; at 50.0 µM 74.6% | [14]; [18] 99% | [14]; at 50.0 µM 80.4%

CNc1ccc(Cc2c[nH]c3ccccc23)cc1
active: [5]; [18] 76% | [5]; at 50.0 µM 89% | [6]; [18] 86% | [9]; [18] 70% | [10]; [18] 89% | [14]; [18] 79% | [14]; at 50.0 µM 84.8%
inactive: [1]; at 1.2 µM -20% | [1]; at 3.7 µM -35% | [1]; at 11.0 µM -27% | [1]; at 33.0 µM 4% | [1]; at 100.0 µM 22% | [2]; at 1.2 µM -11% | [2]; at 3.7 µM -11% | [2]; at 11.0 µM -17% | [2]; at 33.0 µM -17% | [2]; at 100.0 µM -1% | [3]; at 1.2 µM -36% | [3]; at 3.7 µM -48% | [3]; at 11.0 µM -23% | [3]; at 33.0 µM 26% | [3]; at 100.0 µM 39% | [4]; at 1.2 µM -32% | [4]; at 3.7 µM -28% | [4]; at 11.0 µM -32% | [4]; at 33.0 µM 1% | [4]; at 100.0 µM 25% | [5]; at 1.2 µM -40% | [5]; at 3.7 µM -48% | [5]; [17] 42% | [5]; at 11.0 µM -41% | [5]; at 33.0 µM 14% | [5]; at 100.0 µM 26% | [6]; at 1.2 µM -28% | [6]; at 3.7 µM -15% | [6]; [17] 56% | [6]; at 11.0 µM -23% | [6]; at 33.0 µM -5% | [6]; at 50.0 µM 67.9% | [6]; at 100.0 µM 8% | [15]; at 1.2 µM -21% | [15]; at 3.7 µM -19% | [15]; at 11.0 µM -18% | [15]; at 33.0 µM -5% | [15]; at 100.0 µM -3% | [7]; [17] -13% | [7]; [18] 64% | [8]; at 1.2 µM -8% | [8]; at 3.7 µM -30% | [8]; at 11.0 µM -35% | [8]; at 33.0 µM -19% | [8]; at 100.0 µM -5% | [9]; [17] 27% | [10]; at 1.2 µM -8% | [10]; at 3.7 µM -1% | [10]; [17] 15% | [10]; at 11.0 µM 10% | [10]; at 33.0 µM 7% | [10]; at 100.0 µM 30% | [11]; at 1.2 µM -17% | [11]; at 3.7 µM -24% | [11]; at 11.0 µM -29% | [11]; at 33.0 µM -5% | [11]; at 100.0 µM 13% | [12]; at 1.2 µM -35% | [12]; at 3.7 µM -41% | [12]; at 11.0 µM -25% | [12]; at 33.0 µM 15% | [12]; at 100.0 µM 27% | [13]; at 1.2 µM -30% | [13]; at 3.7 µM -30% | [13]; at 11.0 µM -31% | [13]; at 33.0 µM 11% | [13]; at 100.0 µM 28% | [14]; [17] 35% | [16]; at 1.2 µM -54% | [16]; at 3.7 µM -64% | [16]; at 11.0 µM -51% | [16]; at 33.0 µM -8% | [16]; at 100.0 µM 20%
